PubChem BioAssay AID1159580 (chemical genetic matrix, 2015)
Where “and” joins values, the source holds several entries; their conditions need not be identical. Equal entries are not always repeated. Out of some 5,500 compounds screened, about 2,000 (36%) were called active. Not shown: some 18% with an inconclusive outcome. Cut-off read from the data, not from the text of the source: active = normalized growth mostly below about 0.91 (no sharp cut-off); inconclusive = no clear call, values can overlap the other calls; inactive = mostly above about 0.92. The list shows a part of the results.

Test: chemical genetic growth profiling, strain panel (AID 1159580);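 note: tested at 20 µM; growth read once vehicle control cultures reached saturation at 30 °C; 1 = growth at the plate median or of vehicle wells; lower values mean less growth of the strain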
Settings: S. cerevisiae deletion strains, growth OD

Measured: normalized growth

COC1=CC23CCCN2CCc2cc4c(cc2C3C1O)OCO4 (stereo not drawn)
inactive: locus YAL013W, strain DEP1, hits give low values 1.01 | locus YAL021C, strain ccr4, hits give low values 1.02 | locus YAL026C, strain drs2, hits give low values 1.03 | locus YAL030W, strain snc1, hits give low values 1.02 | locus YBL061C, strain skt5, hits give low values 1.03 | locus YBR009C, strain hhf1, hits give low values 1.04 | locus YBR021W, strain FUR4, hits give low values 1.01 | locus YBR023C, strain chs3, hits give low values 1.05 | locus YBR171W, strain sec66, hits give low values 1.06 | locus YBR229C, strain ROT2, hits give low values 1.01 | locus YBR231C, strain swc5, hits give low values 1.02 | locus YBR279W, strain paf1, hits give low values 1.03 | locus YCL011C, strain gbp2, hits give low values 1.02 | locus YCL016C, strain dcc1, hits give low values 1.03 | locus YCL029C, strain bik1, hits give low values 1.01 | locus YCL061C, strain MRC1, hits give low values 1.03 | locus YCL069W, strain vba3, hits give low values 1.02 | locus YCR088W, strain abp1, hits give low values 1.03 | locus YDL005C, strain med2, hits give low values 1.02 | locus YDL035C, strain GPR1, hits give low values 0.995 | locus YDL040C, strain nat1, hits give low values 1.02 | locus YDL074C, strain BRE1, hits give low values 1.04 | locus YDL101C, strain DUN1, hits give low values 1 | locus YDL185W, strain tfp1, hits give low values 1.01 | locus YDL192W, strain arf1, hits give low values 1 | locus YDR001C, strain nth1, hits give low values 1.02 | locus YDR069C, strain doa4, hits give low values 1.04 | locus YDR101C, strain arx1, hits give low values 1.01 | locus YDR137W, strain rgp1, hits give low values 1.05 | locus YDR150W, strain NUM1, hits give low values 1.01 | locus YDR159W, strain sac3, hits give low values 1.04 | locus YDR162C, strain NBP2, hits give low values 1.01 | locus YDR195W, strain ref2 1.01 | locus YDR297W, strain sur2, hits give low values 1.02 | locus YDR318W, strain mcm21, hits give low values 0.987 | locus YDR334W, strain swr1, hits give low values 1.03 | locus YDR335W, strain msn5, hits give low values 1.03 | locus YDR388W, hits give low values 1.01 | locus YDR392W, strain spt3, hits give low values 0.971 | locus YDR502C, strain sam2, hits give low values 0.995 | locus YEL003W, strain gim4, hits give low values 1.02 | locus YEL037C, strain rad23, hits give low values 1.02 | locus YEL061C, strain CIN8 (second series), hits give low values 1.02 | locus YEL061C, strain CIN8, hits give low values 1.01 | locus YER015W, strain faa2, hits give low values 1.02 | locus YER016W, strain bim1, hits give low values 1.02 | locus YER110C, hits give low values 1.01 | locus YER111C, strain swi4, hits give low values 1.03 | locus YER155C, strain BEM2 (second series), hits give low values 1.04 | locus YER155C, strain BEM2, hits give low values 1 | locus YER167W, strain BCK2, hits give low values 1 | locus YFR010W, strain ubp6, hits give low values 1.03 | locus YGL078C, strain dbp3, hits give low values 0.997 | locus YGL086W, strain mad1, hits give low values 1.03 | locus YGL167C, strain pmr1, hits give low values 1.03 | locus YGL173C, strain kem1, hits give low values 1.04 | locus YGL227W, strain vid30, hits give low values 1.02 | locus YGL240W, strain doc1, hits give low values 1.04 | locus YGL248W, strain PDE1, hits give low values 0.988 | locus YGL253W, strain hxk2, hits give low values 1.03 | locus YGR078C, strain PAC10, hits give low values 1 | locus YGR135W, strain pre9, hits give low values 0.986 | locus YGR229C, strain SMI1, hits give low values 1 | locus YGR252W, strain gcn5, hits give low values 0.952 | locus YHR013C, strain ard1, hits give low values 1.04 | locus YHR027C, strain rpn1, hits give low values 1.06 | locus YHR030C, strain SLT2, hits give low values 1.01 and 0.963 | locus YHR079C, strain IRE1 (second series), hits give low values 1.01 | locus YHR079C, strain IRE1, hits give low values 0.967 | locus YHR094C, strain hxt1, hits give low values 1.01 | locus YHR129C, strain ARP1, hits give low values 1.01 | locus YHR142W, strain chs7, hits give low values 1.05 | locus YHR200W, strain rpn10, hits give low values 1.01 | locus YIL066C, strain RNR3, hits give low values 1.01 | locus YIL073C, strain SPO22, hits give low values 1.04 | locus YIL125W, strain kgd1, hits give low values 1.01 | locus YIR030C, strain dcg1, hits give low values 1.01 | locus YJL092W, strain hpr5, hits give low values 1.02 | locus YJL095W, strain BCK1 (second series), hits give low values 1.02 | locus YJL095W, strain BCK1, hits give low values 0.983 and 0.975 | locus YJL115W, strain asf1, hits give low values 1.01 | locus YJL129C, strain trk1, hits give low values 1.03 | locus YJL134W, strain LCB3, hits give low values 1.01 | locus YJL154C, strain vps35, hits give low values 1.02 | locus YJL164C, strain tpk1, hits give low values 1.03 | locus YJL166W, strain qcr8, hits give low values 1.03 | locus YJL168C, strain set2, hits give low values 1 | locus YJL187C, strain SWE1 (second series), hits give low values 1
